The record followed here is PubChem BioAssay (NCI).

Some test systems named below: NCI-H23 lung; NCI-H226 lung; NCI-H322M lung; HOP-62 NSCLC; NCI-H460 lung; HOP-92 NSCLC; NCI-H522 lung; A549/ATCC NSCLC; 786-0 renal; COLO 205 colon; DU-145 prostate; K-562 leukemia; MALME-3M melanoma; MDA-MB-231 breast; RXF 393 renal; SF-268 CNS; SF-295 CNS; SF-539 CNS; UACC-257 melanoma; M14 melanoma.
Holding throughout (experiment): NCI-60 one-dose screen, 48 h (100 = growth as untreated, 0 = no growth, -100 = all killed)
Settings in all cases: 10 µM unless noted

The structures appear in SMILES notation. This is part of a sample that, as a whole, favours compounds with a hit. Of some 83,000 tested, about 20% had one in any assay.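 Interpretation: 100, growth as untreated; towards 0, rising growth inhibition; 0, no net growth; 0 to -100, cell death. Compounds scoring below 10 were considered active.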 Unmarked numbers belong to inactive results. The source made the active and inactive calls.

Take `O=C1/C(=C/c2cccc3c2OCO3)Cc2c(F)cc(Br)cc21`: the growth was 97.2% in the experiment with NCI-H23 lung; 106% in the experiment on NCI-H226 lung; 113% in the experiment on NCI-H322M lung; 109% with HOP-62 NSCLC; 117% with NCI-H460 lung; 123% in the experiment with HOP-92 NSCLC. Besides, the growth is 104% with NCI-H522 lung; 111% in the experiment on A549/ATCC NSCLC; 107% in the experiment with 786-0 renal; 128% with COLO 205 colon; 115% with DU-145 prostate; 109% in the experiment with K-562 leukemia. Moreover, the growth is 103% in the experiment with MALME-3M melanoma; 115% with MDA-MB-231 breast; 104% in the experiment with RXF 393 renal; 109% in the experiment with SF-268 CNS; 96% in the experiment with SF-295 CNS; 99.7% in the experiment on SF-539 CNS. Also, the growth in the experiment with UACC-257 melanoma is 114%.
For `c1n[nH]cc1-c1nc2ccc3cn[nH]c3c2c2c1CCCC2`, the growth in the experiment on NCI-H23 lung is 90.2%; in the experiment with NCI-H226 lung it was 46.4%; with NCI-H322M lung it was 86.8%; with HOP-62 NSCLC, 79.9%; with NCI-H460 lung it was 101%; in the experiment with HOP-92 NSCLC, 85.2%. In addition, the growth in the experiment with NCI-H522 lung is 70.7%; in the experiment on A549/ATCC NSCLC, 95.1%; in the experiment with 786-0 renal, 110%; with COLO 205 colon, 102%; in the experiment with DU-145 prostate it was 93%; in the experiment on K-562 leukemia, 101%. For the same compound, the growth in the experiment on MALME-3M melanoma is 72.9%; with MDA-MB-231 breast, 58.3%; in the experiment with RXF 393 renal, 44.8%; in the experiment with SF-268 CNS, 94.1%; in the experiment on SF-295 CNS, 89.4%; with SF-539 CNS, 80.8%. Also, the growth in the experiment with UACC-257 melanoma is 100%; in the experiment on M14 melanoma, 93.2%.
For the compound `COc1c(B(O)O)cccc1-c1nc2ccc3cn[nH]c3c2c2c1CCCC2`, the growth is 72.8% in the experiment with NCI-H23 lung; 49.5% in the experiment with NCI-H226 lung; 67.7% in the experiment with NCI-H322M lung; 68.7% with HOP-62 NSCLC; 56.8% with NCI-H460 lung; 27.2% in the experiment with HOP-92 NSCLC. The growth is 62.6% in the experiment with NCI-H522 lung; 41.9% in the experiment on A549/ATCC NSCLC; 31.8% with 786-0 renal; 71.7% with COLO 205 colon; 69.1% in the experiment on DU-145 prostate; 74.7% in the experiment on K-562 leukemia. Also, the growth was 87% in the experiment with MALME-3M melanoma; 25.3% with MDA-MB-231 breast; -30.3% (active) in the experiment with RXF 393 renal; 50.3% with SF-268 CNS; 70% in the experiment with SF-295 CNS; 9.76% (active) in the experiment with SF-539 CNS. Further, the growth with UACC-257 melanoma is 83.9%.
Regarding `COc1ccc(N=Nc2c(N)nn3c(N)c(C#N)c(-c4ccccc4)nc23)cc1`, the growth was 32.3% with NCI-H23 lung; 0.868% (active) in the experiment on NCI-H226 lung; 45.7% in the experiment on NCI-H322M lung; -1.62% (active) in the experiment with HOP-62 NSCLC; 16.1% with NCI-H460 lung; -9.66% (active) with HOP-92 NSCLC. Also, the growth in the experiment on NCI-H522 lung is -4.5% (active); in the experiment with A549/ATCC NSCLC, 53.1%; in the experiment with 786-0 renal it was 13.8%; with COLO 205 colon, 80.8%; in the experiment with DU-145 prostate, 24.4%; in the experiment on K-562 leukemia it was 71.8%. Also, the growth in the experiment on MALME-3M melanoma is 28.5%; with MDA-MB-231 breast, 9.1% (active); in the experiment with RXF 393 renal, 8.34% (active); in the experiment with SF-268 CNS, 11.6%; in the experiment with SF-295 CNS, 39.4%; with SF-539 CNS, -3.46% (active). The growth in the experiment on UACC-257 melanoma is 71%.
For the compound `CCCCNc1ccc2c3c(cccc13)C(=O)N(c1cccc(-c3nn(-c4ccccc4)cc3-c3nc4ccccc4s3)c1)C2=O`, the growth is 93.1% in the experiment on NCI-H23 lung; 83.5% in the experiment with NCI-H226 lung; 104% in the experiment on NCI-H322M lung; 107% with HOP-62 NSCLC; 110% with NCI-H460 lung; 100% in the experiment with HOP-92 NSCLC. Besides, the growth in the experiment with NCI-H522 lung was 99.1%; in the experiment on A549/ATCC NSCLC, 117%; with 786-0 renal it was 101%; in the experiment on COLO 205 colon it was 109%; in the experiment on DU-145 prostate, 106%; with K-562 leukemia, 89.5%. Also, the growth in the experiment on MALME-3M melanoma is 103%; in the experiment with MDA-MB-231 breast it was 99.1%; in the experiment on RXF 393 renal, 98.5%; with SF-268 CNS it was 109%; in the experiment with SF-295 CNS, 104%; with SF-539 CNS, 101%. In addition, the figures for the growth with UACC-257 melanoma and with M14 melanoma were 113% and 99.6%, respectively.
As to `Cc1cccc(/C=C/c2ccc(NC(=S)NCCCCN(C)C)cc2)c1`, the growth in the experiment on NCI-H23 lung was -99.7% (active); in the experiment on NCI-H226 lung, -72.1% (active); in the experiment with NCI-H322M lung, -91.1% (active); in the experiment with HOP-62 NSCLC, -67.4% (active); in the experiment on NCI-H460 lung, -85.5% (active); in the experiment on HOP-92 NSCLC, -57.2% (active). Moreover, the growth in the experiment on NCI-H522 lung is -73.7% (active); with A549/ATCC NSCLC it was -57.9% (active); in the experiment on 786-0 renal it was -57.4% (active); with COLO 205 colon it was -69.5% (active); in the experiment on DU-145 prostate, -82.7% (active); with K-562 leukemia, 3.99% (active). Also, the growth with MALME-3M melanoma was -96.1% (active); in the experiment with MDA-MB-231 breast it was -94.4% (active); in the experiment on RXF 393 renal, -91.8% (active); with SF-268 CNS, -52.4% (active); in the experiment with SF-295 CNS, -95.6% (active); in the experiment with SF-539 CNS, -86.4% (active). Moreover, the growth in the experiment on UACC-257 melanoma is -65.4% (active).
Regarding `CN(C)c1nc(NCCNS(=O)(=O)c2ccc(C(=O)/C=C/c3ccc(Cl)cc3)cc2)nc(N2CCOCC2)n1`, the growth in the experiment on NCI-H23 lung is 9.4% (active); with NCI-H226 lung, 74.9%; with NCI-H322M lung it was 81.2%; in the experiment on HOP-62 NSCLC, 74.8%; in the experiment on NCI-H460 lung it was 50.7%; in the experiment on HOP-92 NSCLC it was 67.9%. Further, the growth was 25% with NCI-H522 lung; 12% with A549/ATCC NSCLC; -41.6% (active) in the experiment on 786-0 renal; 21.1% in the experiment on COLO 205 colon; 6.95% (active) in the experiment with DU-145 prostate; -6.36% (active) with K-562 leukemia. Moreover, the growth was 89.2% in the experiment on MALME-3M melanoma; 15.7% in the experiment on MDA-MB-231 breast; -59.3% (active) with RXF 393 renal; 57.8% with SF-268 CNS; 55.5% in the experiment on SF-295 CNS; -67.5% (active) in the experiment on SF-539 CNS. Further, the growth in the experiment with UACC-257 melanoma is 71.5%.
On to `CNS(=O)(=O)N1CCc2c(Br)c3c(c(OC)c2C1CCc1ccccc1)OCO3` (centres undefined), for which the growth in the experiment on NCI-H23 lung was -19.5% (active); in the experiment on NCI-H226 lung, -70.3% (active); in the experiment on NCI-H322M lung it was 4.7% (active); in the experiment on HOP-62 NSCLC, -18.6% (active); in the experiment with NCI-H460 lung it was -67.7% (active); in the experiment on HOP-92 NSCLC, -54.3% (active). The growth is -12.3% (active) in the experiment on NCI-H522 lung; 16.6% in the experiment with A549/ATCC NSCLC; -44.9% (active) in the experiment on 786-0 renal; -51.3% (active) in the experiment with COLO 205 colon; 12.1% in the experiment with DU-145 prostate; 13.1% with K-562 leukemia. Also, the growth was -65% (active) with MALME-3M melanoma; -62.8% (active) in the experiment on MDA-MB-231 breast; -59.7% (active) in the experiment with RXF 393 renal; -12% (active) with SF-268 CNS; -75.3% (active) with SF-295 CNS; -86.5% (active) in the experiment on SF-539 CNS. In addition, in the experiment with UACC-257 melanoma, the growth was -24.5% (active).
